PubChem BioAssay (NCI)
About 83,000 compounds went through this panel and 20% of them were active in at least one assay; those are over-represented in the sample as a whole.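 Results are percent growth after 48 hours of single-concentration exposure. 100 means growth as in untreated cells, lower positive values show inhibition; negative values down to -100 show cell death.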 Activity calls are given as the source filed them. How the source made its calls: active means growth percent below 10; inactive means the rest.

Assays:
Experiment in all cases: NCI-60 one-dose screen, 48 h (100 = growth as untreated, 0 = no growth, -100 = all killed)
Conditions in all cases: 10 µM unless noted
SR leukemia = tested on: SR leukemia
RPMI-8226 leukemia = tested on: RPMI-8226 leukemia
OVCAR-8 ovarian = tested on: OVCAR-8 ovarian
OVCAR-5 ovarian = tested on: OVCAR-5 ovarian
OVCAR-4 ovarian = tested on: OVCAR-4 ovarian
SK-OV-3 ovarian = tested on: SK-OV-3 ovarian
IGROV1 ovarian = tested on: IGROV1 ovarian
OVCAR-3 ovarian = tested on: OVCAR-3 ovarian
HS 578T breast = tested on: HS 578T breast
NCI/ADR-RES ovarian = tested on: NCI/ADR-RES ovarian
T-47D breast = tested on: T-47D breast
BT-549 breast = tested on: BT-549 breast
MDA-MB-435 melanoma = tested on: MDA-MB-435 melanoma
SW-620 colon = tested on: SW-620 colon
MCF7 breast = tested on: MCF7 breast
HCT-116 colon = tested on: HCT-116 colon
HCC-2998 colon = tested on: HCC-2998 colon
KM12 colon = tested on: KM12 colon

Measured: growth

CC(=O)NC(C)(C)C(=O)N1CCC[C@H]1C(=O)NC(C)(C)C(=O)N[C@@H](C)C(=O)NC(C)(C)C(=O)NC(C)(C)C(=O)N[C@@H](CCC(N)=O)C(=O)NC(C)(C)C(=O)N[C@H](C(=O)NC(C)(C)C(=O)NCC(=O)N[C@@H](CC(C)C)C(=O)NC(C)(C)C(=O)N1CCC[C@H]1C(=O)N[C@H](C(=O)NC(C)(C)C(=O)NC(C)(C)C(=O)N[C@@H](CCC(N)=O)C(=O)N[C@@H](CCC(N)=O)C(=O)N[C@H](CO)Cc1ccccc1)C(C)C)C(C)C
inactive: SR leukemia 30.2% [4.25 µM] | OVCAR-8 ovarian 46.3% [4.25 µM] | OVCAR-5 ovarian 45.2% [4.25 µM] | OVCAR-4 ovarian 24.5% [4.25 µM] | SK-OV-3 ovarian 17.1% [4.25 µM] | IGROV1 ovarian 46.4% [4.25 µM] | OVCAR-3 ovarian 26.3% [4.25 µM] | HS 578T breast 46% [4.25 µM] | NCI/ADR-RES ovarian 101% [4.25 µM] | T-47D breast 10% [4.25 µM] | MDA-MB-435 melanoma 17% [4.25 µM] | SW-620 colon 45.5% [4.25 µM] | MCF7 breast 12.4% [4.25 µM] | HCT-116 colon 24.1% [4.25 µM] | HCC-2998 colon 39.7% [4.25 µM] | KM12 colon 35.7% [4.25 µM]
active: RPMI-8226 leukemia -17.4% [4.25 µM] | BT-549 breast -56.1% [4.25 µM]

c1ccc(-c2c(-c3ccccc3)[n+](Cc3ccc4ccccc4c3)c(-c3ccccc3)n2Cc2ccc3ccccc3c2)cc1
active: SR leukemia -41.1% | RPMI-8226 leukemia -30.5% | OVCAR-8 ovarian -69.3% | OVCAR-5 ovarian -96.3% | OVCAR-4 ovarian -75% | SK-OV-3 ovarian -92.9% | IGROV1 ovarian -76.5% | OVCAR-3 ovarian -87.8% | HS 578T breast -50.4% | NCI/ADR-RES ovarian -65.8% | T-47D breast -60.9% | BT-549 breast -87.1% | MDA-MB-435 melanoma -93.9% | SW-620 colon -81.7% | MCF7 breast -72.9% | HCT-116 colon -74.8% | HCC-2998 colon -90.3%

COc1cc2cc(Oc3ccc(NC(=O)c4cccc(C(F)(F)F)c4)cc3)c(C)nc2cc1OCCN(C)C
inactive: SR leukemia 28.6% | RPMI-8226 leukemia 73.1% | OVCAR-8 ovarian 89.8% | OVCAR-5 ovarian 103% | OVCAR-4 ovarian 80.5% | SK-OV-3 ovarian 108% | IGROV1 ovarian 93.2% | OVCAR-3 ovarian 102% | HS 578T breast 74.8% | NCI/ADR-RES ovarian 80.7% | T-47D breast 91.2% | BT-549 breast 101% | SW-620 colon 79.5% | MCF7 breast 22.7% | HCT-116 colon 61.2% | HCC-2998 colon 80.3%
active: MDA-MB-435 melanoma 6.7%

COc1cc(C(=O)C[n+]2ccc3ccccc3c2)cc(OC)c1OC
inactive: SR leukemia 102% | RPMI-8226 leukemia 111% | OVCAR-8 ovarian 100% | OVCAR-5 ovarian 102% | OVCAR-4 ovarian 104% | SK-OV-3 ovarian 97.1% | IGROV1 ovarian 95.8% | OVCAR-3 ovarian 105% | HS 578T breast 94% | NCI/ADR-RES ovarian 101% | T-47D breast 96.3% | BT-549 breast 107% | MDA-MB-435 melanoma 100% | SW-620 colon 94% | MCF7 breast 96.3% | HCT-116 colon 95.9% | HCC-2998 colon 103% | KM12 colon 96.1%

COc1ccc(Cn2cc3c(c2-c2cc(OC)c(OC)c(OC)c2)CCCc2cnoc2-3)cc1
inactive: SR leukemia 13.4% | RPMI-8226 leukemia 23.4% | OVCAR-8 ovarian 43% | OVCAR-5 ovarian 34.9% | OVCAR-4 ovarian 62.3% | SK-OV-3 ovarian 58% | IGROV1 ovarian 22.1% | HS 578T breast 22.1% | NCI/ADR-RES ovarian 15.5% | T-47D breast 39.1% | BT-549 breast 63.3% | SW-620 colon 25.6% | MCF7 breast 11.5% | HCT-116 colon 19% | HCC-2998 colon 32.4% | KM12 colon 29%
active: OVCAR-3 ovarian 4.45% | MDA-MB-435 melanoma -48.2%

Oc1ccc(CSc2nnc(-c3ccc(Oc4ccccc4)cc3)o2)c2cccnc12
inactive: SR leukemia 32.2% | RPMI-8226 leukemia 23.5% | OVCAR-8 ovarian 24.2% | OVCAR-5 ovarian 48.3% | SK-OV-3 ovarian 22% | IGROV1 ovarian 26.1% | HS 578T breast 10.4% | NCI/ADR-RES ovarian 12.6% | BT-549 breast 49.8% | MDA-MB-435 melanoma 29.9% | MCF7 breast 16% | HCC-2998 colon 29.4%
active: OVCAR-4 ovarian -36.5% | OVCAR-3 ovarian -28.7% | T-47D breast 7.85% | SW-620 colon 2.32% | HCT-116 colon 1.74% | KM12 colon 9.88%

CCCC(=O)NC(c1cccnc1)c1cc(Cl)c2cccnc2c1O (stereo not drawn)
inactive: SR leukemia 39.6% | RPMI-8226 leukemia 30.7% | OVCAR-8 ovarian 21.9% | OVCAR-5 ovarian 55.6% | OVCAR-4 ovarian 22.7% | SK-OV-3 ovarian 44.4% | IGROV1 ovarian 28.5% | OVCAR-3 ovarian 19.7% | HS 578T breast 17.3% | NCI/ADR-RES ovarian 10.2% | T-47D breast 27.7% | BT-549 breast 68.8% | MDA-MB-435 melanoma 38.1% | SW-620 colon 26% | MCF7 breast 12.5% | HCT-116 colon 29.1% | HCC-2998 colon 51.2%

CCN1C(=O)N(CC)C2SC(N/N=C/C=C/c3ccccc3OC)=NC21 (stereo not drawn)
active: OVCAR-3 ovarian -39.6% | MDA-MB-435 melanoma -16.7% | HCT-116 colon 6.23% | HCC-2998 colon 8.41%
inactive: SR leukemia 27.5% | RPMI-8226 leukemia 14.3% | OVCAR-8 ovarian 22.3% | OVCAR-5 ovarian 37.7% | OVCAR-4 ovarian 68.6% | SK-OV-3 ovarian 52.8% | IGROV1 ovarian 21.4% | HS 578T breast 27.1% | NCI/ADR-RES ovarian 11.9% | T-47D breast 67.3% | BT-549 breast 18.7% | SW-620 colon 20.4% | MCF7 breast 12.9% | KM12 colon 11.6%

CCNC(=O)Oc1ccc(/C(=C(/C)c2ccc(Cl)cc2)c2ccc(OCCN(C)C)cc2)cc1
inactive: SR leukemia 42.4% | RPMI-8226 leukemia 19.3% | OVCAR-8 ovarian 87.9% | OVCAR-5 ovarian 84.9% | OVCAR-4 ovarian 71.6% | SK-OV-3 ovarian 94.2% | IGROV1 ovarian 64.4% | OVCAR-3 ovarian 77.8% | HS 578T breast 80.8% | NCI/ADR-RES ovarian 74.9% | T-47D breast 54.8% | BT-549 breast 77% | MDA-MB-435 melanoma 91.6% | SW-620 colon 82.2% | MCF7 breast 18.1% | HCT-116 colon 43% | HCC-2998 colon 81.2% | KM12 colon 89.8%

NS(=O)(=O)c1ccc(Nc2nc(N/N=C/c3ccc(C(F)(F)F)cc3)nc(Nc3ccccc3)n2)cc1
active: SR leukemia 7.13% | RPMI-8226 leukemia -5.16% | HS 578T breast 8.82% | HCT-116 colon 9.73%
inactive: OVCAR-8 ovarian 33% | OVCAR-5 ovarian 67.5% | OVCAR-4 ovarian 40.9% | SK-OV-3 ovarian 55.5% | IGROV1 ovarian 31.2% | OVCAR-3 ovarian 11.7% | NCI/ADR-RES ovarian 87.4% | T-47D breast 31.3% | BT-549 breast 48.9% | MDA-MB-435 melanoma 19.9% | SW-620 colon 54.8% | MCF7 breast 10.3% | HCC-2998 colon 53.1% | KM12 colon 21.7%

O=C(O)c1ccc(-n2cc(CNc3ccc(F)cc3)c(-c3ccc(C(F)(F)F)cc3)n2)cc1
inactive: SR leukemia 109% | RPMI-8226 leukemia 86.5% | OVCAR-8 ovarian 71.8% | OVCAR-5 ovarian 106% | OVCAR-4 ovarian 86.8% | SK-OV-3 ovarian 95.2% | IGROV1 ovarian 95% | OVCAR-3 ovarian 84.1% | HS 578T breast 88.8% | NCI/ADR-RES ovarian 87% | T-47D breast 78.2% | BT-549 breast 103% | MDA-MB-435 melanoma 80.9% | SW-620 colon 98.6% | MCF7 breast 67.8% | HCT-116 colon 83.3% | HCC-2998 colon 102%

CCCCCCNC(=O)Oc1ccc(/C(=C(/C)c2ccc(OC)cc2)c2ccc(OCCN3CCCC3)cc2)cc1
inactive: RPMI-8226 leukemia 16.8% | OVCAR-8 ovarian 86.6% | OVCAR-5 ovarian 81.5% | OVCAR-4 ovarian 84.8% | SK-OV-3 ovarian 97.9% | IGROV1 ovarian 65.7% | OVCAR-3 ovarian 89.8% | HS 578T breast 83.7% | NCI/ADR-RES ovarian 77% | T-47D breast 59.7% | BT-549 breast 84.3% | MDA-MB-435 melanoma 74.4% | SW-620 colon 62.6% | MCF7 breast 18.2% | HCT-116 colon 31.4% | HCC-2998 colon 87.9% | KM12 colon 82%
active: SR leukemia 5.51%

O=C(CN1C(=O)CSC1=O)Nc1ccc(C(=O)/C=C/c2cc3ccccc3nc2Cl)cc1
inactive: SR leukemia 36.7% | OVCAR-8 ovarian 77.7% | OVCAR-5 ovarian 101% | OVCAR-4 ovarian 46.4% | SK-OV-3 ovarian 101% | IGROV1 ovarian 66.9% | OVCAR-3 ovarian 87.4% | HS 578T breast 82.7% | NCI/ADR-RES ovarian 89.5% | T-47D breast 58.7% | BT-549 breast 66.1% | MDA-MB-435 melanoma 25.6% | SW-620 colon 95.6% | MCF7 breast 12.5% | HCC-2998 colon 82.1% | KM12 colon 62.2%
active: RPMI-8226 leukemia -13.2% | HCT-116 colon -45.5%

Oc1ccc(CSc2nnc(-c3cnccn3)n2-c2ccccc2)c2cccnc12
inactive: SR leukemia 42.1% | RPMI-8226 leukemia 29.1% | OVCAR-8 ovarian 23.1% | OVCAR-5 ovarian 50.3% | OVCAR-4 ovarian 16.5% | SK-OV-3 ovarian 21.1% | IGROV1 ovarian 16.3% | OVCAR-3 ovarian 14.8% | HS 578T breast 29.4% | NCI/ADR-RES ovarian 10.9% | BT-549 breast 41.8% | MDA-MB-435 melanoma 23.4% | SW-620 colon 23.8% | HCT-116 colon 19.3% | HCC-2998 colon 42.1% | KM12 colon 18.9%
active: T-47D breast 7.38% | MCF7 breast 2.85%

Cc1[nH]nc2ccc(-c3nc4cnc(N5CCN(C)CC5)cn4c3Nc3ccc(F)cc3Br)cc12
active: SR leukemia 4.63% | RPMI-8226 leukemia -6.49% | OVCAR-8 ovarian 6.47%
inactive: OVCAR-5 ovarian 80.3% | OVCAR-4 ovarian 64.6% | SK-OV-3 ovarian 97.4% | IGROV1 ovarian 59.7% | OVCAR-3 ovarian 10.5% | HS 578T breast 91.5% | NCI/ADR-RES ovarian 49.4% | T-47D breast 38.9% | BT-549 breast 91.1% | MDA-MB-435 melanoma 30.7% | SW-620 colon 32.8% | MCF7 breast 15.5% | HCT-116 colon 11% | HCC-2998 colon 69.8% | KM12 colon 59.3%

O=C(/C=C1\C=CN(CCCCF)c2ccccc21)n1ccc2ccccc21
inactive: SR leukemia 107% | RPMI-8226 leukemia 102% | OVCAR-8 ovarian 106% | OVCAR-5 ovarian 99.2% | OVCAR-4 ovarian 85.4% | SK-OV-3 ovarian 95.9% | IGROV1 ovarian 74.9% | OVCAR-3 ovarian 126% | HS 578T breast 119% | NCI/ADR-RES ovarian 108% | T-47D breast 91% | BT-549 breast 114% | MDA-MB-435 melanoma 106% | SW-620 colon 105% | MCF7 breast 91.8% | HCT-116 colon 105% | HCC-2998 colon 106%
